Each compound was assayed against Tyrosine-protein kinase Fyn (Homo sapiens) (UniProt P06241). Conditions: at 1 µM.
Sequence of Tyrosine-protein kinase Fyn (Homo sapiens) (P06241 2-537 limits assumed): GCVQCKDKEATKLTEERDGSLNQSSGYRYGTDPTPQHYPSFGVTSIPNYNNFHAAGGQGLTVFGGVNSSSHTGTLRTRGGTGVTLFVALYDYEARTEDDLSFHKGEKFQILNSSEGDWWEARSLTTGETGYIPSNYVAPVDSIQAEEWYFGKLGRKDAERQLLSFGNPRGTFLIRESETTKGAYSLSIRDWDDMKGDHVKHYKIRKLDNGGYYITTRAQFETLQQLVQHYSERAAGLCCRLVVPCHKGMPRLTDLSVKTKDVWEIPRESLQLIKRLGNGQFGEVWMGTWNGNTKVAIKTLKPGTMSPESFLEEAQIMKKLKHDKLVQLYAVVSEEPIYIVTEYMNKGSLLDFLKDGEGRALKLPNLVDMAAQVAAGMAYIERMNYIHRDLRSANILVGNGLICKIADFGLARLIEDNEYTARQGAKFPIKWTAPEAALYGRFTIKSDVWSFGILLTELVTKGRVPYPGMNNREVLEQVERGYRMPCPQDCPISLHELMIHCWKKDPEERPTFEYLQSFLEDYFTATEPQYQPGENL

Compound | inhibition [%]
COc1ccc(CNC(=O)c2ccc(-c3cc(-c4nnc(C)o4)ccc3C)cc2)cc1 | 2.79
Fc1ccc(-c2cc(-c3c[nH]nc3-c3ccccn3)ccn2)cc1 | 5
CS(=O)(=O)CCNCc1ccc(-c2ccc3ncnc(Nc4ccc(OCc5ccccc5)c(C(F)(F)F)c4)c3c2)o1 | 4.69
COc1ccc2c(-c3ccnc(Nc4cccc(OC(F)(F)F)c4)n3)cnn2n1 | 7.69
c1ccc(-c2nc3n(c2-c2ccc4c(c2)OCO4)CCC3)nc1 | 2.79
COc1ccc(-c2cc(-c3c[nH]nc3-c3ccccn3)ccn2)cc1 | 3.5
COc1ccc(-c2cc3c(N)ncnc3o2)cc1 | 3.42
FC(F)(F)c1cccc(-c2nn3ncccc3c2-c2ccnc(Nc3ccc4c(c3)OCCO4)n2)c1 | 48.1
N#Cc1c(NC(=O)CN2CCOCC2)sc2c1CCCC2 | 8.48
COC(=O)Nc1nc2ccc(Oc3ccc(NC(=O)Nc4cccc(Cl)c4)cc3)cc2[nH]1 | 2.41
CN1CCC(n2cnc(-c3ccc(F)cc3)c2-c2ccnc(Nc3ccccc3)n2)CC1 | 8.11
Clc1ccc(-c2nn3ncccc3c2-c2ccnc(Nc3ccccc3)n2)cc1 | 43.5
COc1ccc(-c2nn3ncccc3c2-c2ccnc(Nc3ccc4c(c3)OCCO4)n2)cc1 | 36.6
Nc1nc(-c2ccc(F)cc2)c(-c2ccc3ncccc3n2)s1 | 12.4
COc1ccc2[nH]c3c4[nH]c5ccc(OC)cc5c4c4c(c3c2c1)C(=O)NC4=O | 19
Cc1ccc(O)cc1Nc1ccnc2cc(-c3ccccn3)ccc12 | 88.5
NS(=O)(=O)c1ccc(N/N=C2\C(=O)Nc3ccc4ncccc4c32)cc1 | 30.1

Compound | inhibition [%]
CCN1CCC(CC(=O)Nc2n[nH]c3nnc(-c4cccc(F)c4F)cc23)CC1 | 3.55
COc1cccc(-c2c[nH]c3c(N/N=C/c4ccncc4)ncnc23)c1 | 58.7
NC(=O)c1sc(-n2cnc3ccc(C(F)(F)F)cc32)cc1OCc1ccccc1Br | 4.41
CC(C)COC(=O)c1ccc2c(c1)/C(=C/Nc1ccc(S(N)(=O)=O)cc1)C(=O)N2 | 71.6
CCn1c(-c2nonc2N)nc2cnc(Oc3cccc(NC(=O)c4ccc(N(C)C)cc4)c3)cc21 | 1.97
Fc1cccc(COc2ccc(Nc3ncnc4sc(-c5ccco5)cc34)cc2Cl)c1 | 4.89
CC(=O)NCc1cccc(C#Cc2cncnc2Nc2ccc(OCc3cccc(F)c3)c(Cl)c2)c1 | 3.27
CS(=O)(=O)CCNCc1coc(-c2ccc3ncnc(Nc4ccc(OCc5ccccc5)cc4)c3c2)c1 | 12.2
Cc1ccc2c(-c3ccnc(Nc4ccccc4)n3)c(-c3ccc(F)cc3)nn2n1 | 68.9
O=S(=O)(CCNCc1ccc(-c2ccc3ncnc(Nc4ccc(OCc5cccc(F)c5)c(Cl)c4)c3c2)o1)c1ccccc1 | 4.09
CCNC(=O)O[C@H]1CN[C@H](C#Cc2cc3ncnc(Nc4ccc(OCc5cccc(F)c5)c(Cl)c4)c3s2)C1 | 1.8
c1ccc(COc2ccc(Nc3ncnc4ccc(-c5ccco5)cc34)cc2)cc1 | 3.93
COC(=O)c1sc(-n2cnc3cc(OC)c(OC)cc32)cc1OCc1ccccc1C(F)(F)F | 56.3
Cc1cccc2c1NC(=O)/C2=N\Nc1ccc(S(N)(=O)=O)cc1 | 1.92
CC(=O)Nc1cccc(C#Cc2cncnc2Nc2ccc(OCc3cccc(F)c3)c(Cl)c2)c1 | 5.51
CCn1c(-c2nonc2N)nc2ccccc21 | 0.78

— ChEMBL document CHEMBL1961873, “Compounds: GSK PKIS; Assays: Nanosyn kinase panel” (2012)
